Source: PubChem BioAssay (National Center for Advancing Translational Sciences (NCATS))
Hits are enriched below; roughly 0.69% of the tested compounds scored in any of these assays.
Vif-A3F inh – qHTS for Inhibitors of Vif-A3F Interactions: qHTS; HeLa A3F-eYFP + Vif (tagged APOBEC3F with the HIV-1 protein that degrades it), YFP fluorescence increase; Potency, µM (top dose mostly 46.1 µM), inactives show at the top dose activity, negative = active; 390,000 compounds, 0.2% hits; AID 602313, 2012; also: % of control where 0% means no effect; nearly all actives have a fitted effect of over 65% in size
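Fluorescence increase (Ex 488/Em 500-530) after overnight compound treatment at 37 deg C flags inhibition of Vif-driven A3F-eYFP loss in stable HeLa A3F-eYFP/Vif cells seeded overnight beforehand.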
FUS yeast rescue – qHTS for Suppressors of FUS Proteinopathy: Primary screen using FUS-linked yeast assay | S. cerevisiae FUS-expressing, growth rescue, OD600, 24 h | Potency, µM (top dose mostly 76.6 µM), usual class: activators | 390,000 compounds, 0.24% hits;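 also: plate controls were DMSO vehicle for no effect and reference control for full effect; nearly all actives have a fitted effect of over 55% in size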
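Cultures pregrown in 2.5% raffinose medium are shifted to minimal medium containing 2% galactose to express toxic FUS. Compounds are tested at several concentrations. After 24hr at 30C, growth is quantified at 600 nm absorbance.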
Abeta rescue – qHTS for compounds that reverse cellular toxicity of Amyloid beta (A-beta) peptide in yeast: Primary Screen | yeast expressing A-beta42, growth rescue, OD600, 48 h; response scale: 0% DMSO, 100% iron-clioquinol control | Potency, µM (series often up to 46.1 µM), hits mostly activators | 410,000 compounds, 0.063% hits | AID 1347071, 2019; also: nearly all actives have a fitted effect of over 55% in size
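Growth rescue measured by 600 nm absorbance after 48 h yeast culture at 30 C with compound. Values normalized between DMSO and an equimolar ferric chloride plus clioquinol control.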
PINK1 expr mod – A Quantitative High throughput Screen to Identify Chemical Modulators of PINK1 Expression; PINK1 immunofluorescence, high-content cytometry, 24 h; Potency, µM (top dose mostly 76.6 µM), without a hit: at the top dose activation (PINK1 increase), hits mostly activators; 410,000 compounds, 0.2% hits; active = well fitted activation curve with a large enough effect; inconclusive = small, poorly fitted or top-dose-only effect; cell line not stated here; also: % of control where 0% means no effect; nearly all actives have a fitted effect of over 65% in size
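Measures PINK1 amount and localization on or inside mitochondria by immunofluorescence. Stable cells get compounds at 5 concentrations for 24 hours before fixation and staining; CCCP controls included.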
Vif-APOBEC3G blk – qHTS for Inhibitors of Vif-A3G Interactions: qHTS; HeLa A3G-eYFP + Vif (tagged APOBEC3G with the HIV-1 protein that degrades it), YFP fluorescence, overnight; DNA dC->dU-editing enzyme APOBEC-3G (Homo sapiens), Q9HC16; AID 602310, 2012; 410,000 compounds, 0.076% hits; Potency, µM (top dose mostly 46.1 µM), for the others: at the highest dose activity, negative = active, actives largely listed as inhibitors; also: % is scaled to controls: 0 for no effect and ±100 for the full control effect; nearly all actives have a fitted effect of over 60% in size
Target sequence (Q9HC16 whole entry, looked up): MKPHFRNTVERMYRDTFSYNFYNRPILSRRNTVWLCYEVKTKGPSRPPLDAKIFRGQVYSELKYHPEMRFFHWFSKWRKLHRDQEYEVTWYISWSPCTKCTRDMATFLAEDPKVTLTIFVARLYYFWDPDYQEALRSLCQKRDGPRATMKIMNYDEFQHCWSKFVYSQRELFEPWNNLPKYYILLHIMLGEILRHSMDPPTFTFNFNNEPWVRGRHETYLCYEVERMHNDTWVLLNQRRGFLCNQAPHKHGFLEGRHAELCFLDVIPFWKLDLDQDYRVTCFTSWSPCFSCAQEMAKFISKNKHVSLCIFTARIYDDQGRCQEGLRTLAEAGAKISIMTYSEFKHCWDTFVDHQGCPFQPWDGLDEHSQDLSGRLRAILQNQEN
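Read-out is eYFP fluorescence (Ex 488/Em 500-530) from Vif-expressing HeLa A3G-eYFP cells; more signal means A3G escaped Vif-mediated degradation. Cells plated overnight, compound pinned in, incubated overnight at 37 deg C.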
Glioma ERSR ind – qHTS for Inducers of the Endoplasmic Reticulum Stress Response (ERSR) in Human Glioma: qHTS; 420,000 compounds, 0.02% hits; U87-MG GRP78 promoter luciferase reporter, 16 h; Potency, µM, without a hit: at the highest dose activation, actives largely listed as activators; also: series mostly up to about 76 µM; % of control where 0% means no effect; nearly all actives have a fitted effect of over 35% in size
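Stably transfected U87-MG glioma cells carrying a GRP78-based luciferase sensor; 16 h compound incubation. Luminescence end-point read 10 min after Bright-Glo addition at room temperature.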
Active calls of the source: *; [ ] = remark or other dose. Unless noted, calls follow the shape of the dose curve; as a rule, active = well fitted curve in the direction sought with a large enough effect; inconclusive = small, poorly fitted or top-dose-only effect, or another doubt; inactive = no such curve, though single readings can be large; an effect the other way counts as inactive or inconclusive. Potency is read from the fitted curve at half-maximal effect.

For C[C@@H]1C[C@@H](CC(=O)NCC2Cc3cccc(-c4ccncc4)c3O2)NC(=S)N1 (stereo not given in full) the results were PINK1 expr mod 2.7% and Glioma ERSR ind -2.3%.
O=C([C@@H]1C[C@@H](Sc2nc3ccccc3[nH]2)CN1CC1CCCCC1)N1CCOCC1 was read as PINK1 expr mod -0.2% and Glioma ERSR ind -2.7%.
Screening O=S(=O)([N-]c1nc2ccccc2nc1-[n+]1ccc(-c2ccncc2)cc1)c1ccccc1 returned Vif-A3F inh 3.55µM*, FUS yeast rescue inactive, Abeta rescue inactive, PINK1 expr mod -2.1%, Vif-APOBEC3G blk -2.8% and Glioma ERSR ind -4.2%.
For C[C@H](CO)N1C[C@H](C)[C@@H](CN(C)C(=O)Nc2ccc3c(c2)OCO3)Oc2c(NC(=O)Nc3ccc(C(F)(F)F)cc3)cccc2C1=O the results were Vif-A3F inh 5.9%, FUS yeast rescue 22.4µM*, Abeta rescue inactive, PINK1 expr mod -1.0%, Vif-APOBEC3G blk -6.0% and Glioma ERSR ind -5.6%.
`CC1Nc2ncnc(N3CCN(c4ccccc4)CC3)c2N(Cc2ccccc2)C1=O` (stereo not given) gave Vif-A3F inh -0.7%, FUS yeast rescue inactive, Abeta rescue inactive, PINK1 expr mod 4.2%, Vif-APOBEC3G blk 0.9% and Glioma ERSR ind -5.5%.
`COc1ccc(-c2cc(C(=O)Nc3ccc(C)c(N)c3)c3ccccc3n2)cc1` gave Vif-A3F inh -22.6%, FUS yeast rescue 14.1µM*, Abeta rescue inactive, PINK1 expr mod 0.7%, Vif-APOBEC3G blk inconclusive and Glioma ERSR ind -3.2%.
Cc1c(C(=O)N2CCN(C(C)C)CC2)sc2ncnc(NCc3ccco3)c12 was read as PINK1 expr mod -0.2% and Glioma ERSR ind -4.0%.
Screening COc1ccc(NC(=O)c2sc3nc(-c4cccnc4)ccc3c2N)cc1 returned Vif-A3F inh inconclusive, FUS yeast rescue inactive, Abeta rescue inactive, PINK1 expr mod 44.7µM*, Vif-APOBEC3G blk -5.0% and Glioma ERSR ind -6.8%.
Screening COc1ccc(NS(=O)(=O)c2ccc3ccccc3c2)c2ncccc12 returned Vif-A3F inh inconclusive, FUS yeast rescue inactive, Abeta rescue 4.47µM*, PINK1 expr mod 10.8%, Vif-APOBEC3G blk -13.3% and Glioma ERSR ind -6.3%.
For NC(=O)CSc1nc2scc(-c3ccco3)c2c(=O)n1-c1ccccc1 the results were Vif-A3F inh -0.1%, FUS yeast rescue 22.4µM*, Abeta rescue inactive, PINK1 expr mod -2.2%, Vif-APOBEC3G blk -7.4% and Glioma ERSR ind -3.3%.
For Cc1cccc(C)c1N/C=C/c1onc(C)c1[N+](=O)[O-] the results were Vif-A3F inh inconclusive, FUS yeast rescue inactive, Abeta rescue inactive, PINK1 expr mod 39.8µM*, Vif-APOBEC3G blk inconclusive and Glioma ERSR ind -1.3%.
For CCC1CN(CCNC(=O)C(C)(C)O)Cc2cc(OC)ccc2O1 (stereo not given) the results were PINK1 expr mod -0.1% and Glioma ERSR ind -0.5%.
`CCn1cc(C(=O)O)c(=O)c2cc(F)c(N3CCN(C(=S)NC(=O)c4ccc(F)cc4)CC3)cc21` gave Vif-A3F inh -3.3%, FUS yeast rescue inconclusive, Abeta rescue inactive, PINK1 expr mod -1.9%, Vif-APOBEC3G blk 0.6% and Glioma ERSR ind -4.1%.
Screening Cc1cn2c(N)c(C=C3C=C(Cl)C(=O)C(Cl)=C3)c(=O)nc2s1 returned Vif-A3F inh 10µM*, FUS yeast rescue inactive, Abeta rescue inactive, PINK1 expr mod inconclusive, Vif-APOBEC3G blk -10.5% and Glioma ERSR ind -2.0%.
CC(C)(C)n1ncc2c(=O)n(Cc3ccc(F)c(C(F)(F)F)c3)cnc21 was read as Vif-APOBEC3G blk -1.0% and Glioma ERSR ind 2.2%.
For Cc1nc2c(-c3ccccc3)c(C)[nH]n2c(=O)c1Cc1ccccc1 the results were Vif-A3F inh -21.4%, FUS yeast rescue inactive, Abeta rescue inactive, PINK1 expr mod 0.5%, Vif-APOBEC3G blk -3.4% and Glioma ERSR ind -2.8%.
COc1ccc(C(=O)N/N=C/c2ccc(OC)c(CSc3ccccn3)c2)cc1 was read as Vif-A3F inh 3.6%, FUS yeast rescue inactive, Abeta rescue inactive, PINK1 expr mod 1.2%, Vif-APOBEC3G blk 1.7% and Glioma ERSR ind 0.4%.
Cc1ccc(CN2C(=O)c3ccccc3Sc3ccc(C(=O)NCc4ccco4)cc32)cc1 was read as Vif-A3F inh -0.1%, FUS yeast rescue 10µM*, Abeta rescue inactive, PINK1 expr mod 0.6%, Vif-APOBEC3G blk -0.5% and Glioma ERSR ind 0.5%.
`Cc1ncc2c(c1CNC(=O)c1ccc3c(c1)OCO3)CCN(C(=O)c1cc3ccccc3n1C)C2` gave PINK1 expr mod 0.6% and Glioma ERSR ind -2.9%.
O=C1/C(=C/c2ccc(O)cc2)SC(=S)N1Cc1cccnc1 was read as Vif-A3F inh inconclusive, FUS yeast rescue inactive, Abeta rescue inactive, PINK1 expr mod 35.5µM*, Vif-APOBEC3G blk -1.9% and Glioma ERSR ind 1.7%.
For COc1cc(/C=C2\SC(=S)N(NC(=O)c3ccccc3OC)C2=O)ccc1O the results were Vif-A3F inh 22.4µM*, FUS yeast rescue inactive, Abeta rescue inactive, PINK1 expr mod 3.4%, Vif-APOBEC3G blk -3.4% and Glioma ERSR ind 11.6%.
Screening CC(/C=C1\SC(=S)N(CCC(=O)Nc2nc(C)cs2)C1=O)=C\c1ccccc1 returned Vif-A3F inh -11.2%, FUS yeast rescue inactive, Abeta rescue inactive, PINK1 expr mod 39.8µM*, Vif-APOBEC3G blk -0.5% and Glioma ERSR ind -7.6%.
Cc1ccc(S(=O)(=O)Cc2ccc(C(=O)N3CCN(c4cccc(Cl)c4)CC3)o2)cc1 was read as Vif-A3F inh -4.5%, FUS yeast rescue inconclusive, Abeta rescue inactive, PINK1 expr mod 1.7%, Vif-APOBEC3G blk inconclusive and Glioma ERSR ind -5.7%.
`CCCCCCCCCCCCOC(=O)N1CCN(/[N+]([O-])=N/Oc2ccc([N+](=O)[O-])cc2[N+](C)=O)CC1` gave PINK1 expr mod -1.2%, Vif-APOBEC3G blk 4.8% and Glioma ERSR ind 0.9%.
